From ChEMBL document CHEMBL3988442, “University of Dundee, Small-Polar-MMV Screening Library” (2021)
The campaign covered roughly 48,000 compounds. About 13,000 (27%) showed an effect of 50% or more. Some of the results follow.

These compounds were tested on Wolbachia pipientis (assay: Anti-Wolbachia Cell-Based Screen). Conditions: 5 µM.
Format: functional
Parameters: scale not given: in the data most compounds retested in dose-response had high values

Structure (SMILES) | Percent Effect [%]
Cc1cnc(C(=O)NCC(c2ccc(C)o2)N2CCOCC2)cn1 (configuration not stated) | -11.84
Cc1nn(C)c(C)c1C1CCCN1C(=O)CCc1cscn1 (configuration not stated) | -3.183
O=C(CN1CCCC(Cn2cncn2)C1)NCCOc1ccccc1 (configuration not stated) | -8.945
CCc1c(C)sc(NC(=O)CN2CCN(CC)CC2)c1C(=O)OC | -10.89
CC(C)N1CCOCC2(CCN(c3cnccn3)CC2)C1.O=C(O)C(F)(F)F | -21.42
Cc1cnn(C2CCCN(C(=O)c3cccc4c3OCO4)C2)c1 (configuration not stated) | 104.2
Cn1cc(C(=O)N2CC[C@@]3(O)CCN(C4CCCCC4)C[C@H]3C2)cn1 | -10.98
COCCOc1ccccc1NC(C)C(=O)NC(=O)NC(C)(C)C (configuration not stated) | 2.141
CC1(c2ccccc2)CCCN(Cc2nnc(-c3cccnc3)o2)C1 (configuration not stated) | -17.9
Cc1ncc(-c2ccccn2)c(CCNC(=O)CCC2CCCO2)n1 (configuration not stated) | 93.7
Cc1ccccc1CNC(=O)c1ccccc1-n1cnc(CN)c1 | 128.9
Cc1noc(CN(C)CC2(O)CCCN(CCC3CCCCC3)C2=O)n1 (configuration not stated) | 5.474
O=C(CN1CCCC1)N1CCCC(CNS(=O)(=O)Cc2ccccc2)C1 (configuration not stated) | 16.47
CCS(=O)(=O)N1CC[C@@H]2[C@H](CC1)N(CC(C)C)CCS2(=O)=O.O=C(O)C(F)(F)F | -5.407
COCc1noc(CNc2nc(C3CCCC3)nc3c2CCNCC3)n1 | -2.329
COc1cc(C)c(CNC(C)c2nc(C)cs2)cc1OC (configuration not stated) | -0.3291
O=C(O)C1(Cc2ccc(F)cc2F)CCCN(Cc2ccncc2)C1 (configuration not stated) | 1.95
c1ccc2oc(CCCN3CCCC3Cn3cncn3)nc2c1 (configuration not stated) | -5.809
OC1(CN2CCCC2)CCCN(Cc2cnc(-c3ccccc3)nc2)C1 (configuration not stated) | 1.78
O=C(NCC1CC1)[C@@H]1CC[C@@H]2[C@@H](CCN2Cc2ccc(F)c(F)c2)O1.O=C(O)C(F)(F)F | 110.1
CC(C(=O)N1CCCC1)n1nc(-c2cccs2)cc(N)c1=O (configuration not stated) | 96.9
Oc1nc(C2CC2)nc2c1nnn2C1CCN(Cc2ccoc2)CC1 | 197.8
Cc1nc(CNC2CCc3nc(C(C)C)nn3C2)oc1C (configuration not stated) | 22.08
COCCN1CCC2(CC1)CN(Cc1cccc(C)n1)C(=O)CO2 | 94.2
CCc1nnc(CN2CCC(C3CCCCCN3C(=O)C3CC3)CC2)o1 (configuration not stated) | 5.041
Cc1c(C(=O)N2CCSCC2)sc2nc(C(F)(F)F)ccc12 | -6
O=C(CCC(=O)N1CCC(Oc2ncccc2Br)CC1)c1ccccc1 | -8.42
